Experimental data taken from PubChem BioAssay AID1850 (Southern Research Specialized Biocontainment Screening …, 2009).
The campaign covered roughly 310,000 compounds. About 1,000 (0.32%) were called active. The rule behind the calls is not given here. These entries were drawn from the full list. Potency and affinity values are given separately.

Assay: PhoP regulon inhibitors, Salmonella typhi PhoP promoter GFP reporter, confirmatory (AID 1850);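 note: 0% = induced wells with vehicle and 100% = uninduced wells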
Conditions: fluorescence, 4 h, at 50 µM, active compounds read high

Compound	inhibition
C/C(CC(=O)Nc1ccccc1C(F)(F)F)=N\NC(=O)c1cnccn1	-1.08% (inactive)
CCCn1c(O)c(N=NC(=O)CNC(=O)Cc2ccc(OC)cc2)c2ccccc21	-19.2% (inactive)
CCCN(CCC)S(=O)(=O)c1cccc(C(=O)N=c2sccn2C)c1	-5.43% (inactive)
Cc1cccc(NC(=O)c2cc([N+](=O)[O-])ccc2Cl)c1O	-4.69% (inactive)
CCOc1cc(C(=O)Nc2ccc3c(c2)OCO3)ccc1OCCOc1ccccc1Cl	-0.32% (inactive)
CC(=O)c1cccc(Nc2c3c(nc4ccccc24)CCC3)c1	12.8% (inactive)
Cc1ccc2nc3c(c(Nc4cccc(O)c4)c2c1)CCC3	7.27% (inactive)
O=C(Cc1ccsc1)Nc1cc(F)ccc1F	3.38% (inactive)
O=C(COc1ccc(S(=O)(=O)N2CCCCC2)cc1Cl)N1CCOCC1	-6.77% (inactive)
COc1ccc(Cl)cc1NC(=O)C1CC(=O)N(C2CCCCC2)C1 (stereo unspecified)	-8.7% (inactive)
O=C(COC(=O)c1ccc(Br)o1)NCCNC(=O)COC(=O)c1ccc(Br)o1	-1.54% (inactive)
Cc1cc(C(=O)N2CCC(Cc3ccccc3)CC2)c(C)o1	-3.49% (inactive)
CCc1ccc(NC2=NCCCS2)cc1	39.5% (inactive)
CCOc1ccc(NC2=NCCCS2)cc1	-2.96% (inactive)
CCCCC(CC)COC(=O)c1ccccc1C(=O)OCC(CC)CCCC (stereo unspecified)	-4.54% (inactive)
COC(=O)[C@@H](N)CCCN=C(N)N[N+](=O)[O-]	-16.2% (inactive)
CCOc1ccc(OCCSc2nc(N)cc(=O)[nH]2)cc1	12.9% (inactive)
C=CCNC(=O)c1cc2cccc(OC)c2oc1=O	-9.75% (inactive)
COCC(=O)NNS(=O)(=O)c1ccccc1[N+](=O)[O-]	0.41% (inactive)
CC1CCN(c2c(NCC3CCC(C(=O)NCc4ccccc4)CC3)c(=O)c2=O)CC1 (stereo unspecified)	-9.12% (inactive)
S=C(NC1CC2CCC1C2)N1CCN(c2cccc(Cl)c2)CC1 (stereo unspecified)	15.8% (inactive)

Compound	inhibition
Cc1c(-n2cc(C(=O)O)c(=O)c3cc(F)c(N4CCCC(O)C4)c(F)c32)c(=O)n(-c2ccccc2)n1C (stereo unspecified)	2.49% (inactive)
COc1ccc(-c2noc(N3CCCC(C(=O)Nc4ccccc4F)C3)n2)cc1 (stereo unspecified)	4.79% (inactive)
CC1CCCN(C(=S)NCc2ccccc2)C1 (stereo unspecified)	-5.12% (inactive)
O=S(=O)(c1ccc(F)c(F)c1F)N1CCN(C(=S)NC2CC3CCC2C3)CC1 (stereo unspecified)	3.26% (inactive)
Cc1ccccc1N1C(=O)c2sc3nc4c(c(=O)n3c2C1=O)CCC4	0.93% (inactive)
O=C(OCCN=C1NS(=O)(=O)c2ccccc21)c1ccco1	5.3% (inactive)
O=C(c1cccc(S(=O)(=O)N2CCCC2)c1)N1CCN(c2ccccc2F)CC1	-7.17% (inactive)
O=C(CSc1nc2[nH]ncc2c(=O)n1-c1ccc(Cl)c(Cl)c1)NCc1ccccc1Cl	-3.93% (inactive)
C/C(=N\NC(=O)c1cccnc1)c1ccccc1	-2.72% (inactive)
CC(=O)Nc1ccc(S(=O)(=O)NCC2CCC(C(=O)NCCCN3CCCC3=O)CC2)cc1 (stereo unspecified)	-3.51% (inactive)
COc1ccc(S(=O)(=O)N2CCc3ccccc32)cc1C(=O)O	0.91% (inactive)
O=C(NCc1cccnc1)c1cc(Sc2ccc(F)cc2F)nc2ccccc12	-9.05% (inactive)
COc1ccc(CC(=O)NNC(=S)NC(=O)c2cccnc2)cc1	9.02% (inactive)
Cc1n[nH]c(C)c1CCNC(=O)C1CCC(=O)N(CCc2cccc(F)c2)C1 (stereo unspecified)	-2.89% (inactive)
COC(=O)CC1C(=O)NCCN1C(=S)Nc1ccc(F)cc1 (stereo unspecified)	4.44% (inactive)
COC(=O)C(C)NC(=S)N1CC2C[C@@H](C1)Cn1c2cccc1=O (stereo partly specified)	3.1% (inactive)
CCn1cc(C(=O)O)c(=O)c2cnc(N3CCN(C(=S)Nc4ccc(F)cc4)CC3)nc21	-5.98% (inactive)
COC(=O)C1=C(N)Oc2cc(N(C)C)ccc2C1c1ccccc1OC (stereo unspecified)	-7.55% (inactive)
Cc1ccc(CNC(=O)CSCc2ccccc2F)cc1	3.95% (inactive)
Cc1ccccc1N1CC(C(=O)NC2CCCC2)CC1=O (stereo unspecified)	-18.4% (inactive)
CCCNC(=O)COc1coc(CN2CCN(c3cccc(Cl)c3)CC2)cc1=O	9.58% (inactive)

Compound	inhibition
Cc1c(NC(=O)c2nn3c(c2Br)NC(c2ccccc2)CC3C(F)(F)F)c(=O)n(-c2ccccc2)n1C (stereo unspecified)	-3.46% (inactive)
c1cc2ccc3ccc(CN4CCOCC4)c4ccc(c1)c2c34	-8.34% (inactive)
OC1CCCN(Cc2cccc3ccccc23)C1 (stereo unspecified)	-1.87% (inactive)
Cc1nnc(NC(=O)CCSc2ccc(Cl)cc2)s1	-3% (inactive)
CN1CCN(CCOC2Cc3ccccc3Sc3ccc(Cl)cc32)CC1 (stereo unspecified)	-19.4% (inactive)
CC(C)c1ccc2c(c1)C(N1CCN(C)CC1)Cc1cccnc1S2 (stereo unspecified)	15.7% (inactive)
COCCCN1CCN(C2Cc3ccccc3Sc3ccc(Cl)cc32)CC1 (stereo unspecified)	1.9% (inactive)
CSc1ccc2c(c1)C(N1CCN(C)CC1)Cc1ccccc1S2 (stereo unspecified)	12.9% (inactive)
Fc1ccc2c(c1)Sc1ccc(Cl)cc1CC2N1CCN(CCC2OCCO2)CC1 (stereo unspecified)	12.3% (inactive)
COc1ccc2c(c1)CC(N1CCN(C)CC1)c1cc(OC)ccc1S2 (stereo unspecified)	21.4% (inactive)
Cc1cc(C)c(C(=O)/C=C/c2cccc3ccccc23)c(=O)[nH]1	-11.9% (inactive)
CCn1c(=O)cc(SCC(=O)N2CCOCC2)c2ccccc21	0.81% (inactive)
Cc1cccc(OCCc2c(C)[nH]c(=S)[nH]c2=O)c1	-1.55% (inactive)
NC(=O)CSc1nnc(Cn2c(=O)sc3ccccc32)n1CCc1ccccc1	1.95% (inactive)
COc1cccc(NC(=O)CCCCCN2C(=O)[C@@H]3Cc4ccccc4CN3C2=O)c1	6.78% (inactive)
CCN1C(=O)CSC1=Nc1ccc(OC)cc1	-7.25% (inactive)
COc1cc(OC)c(OC)cc1CNCCNC(=O)c1nonc1N	6.25% (inactive)
CN1CCN(C2Cc3ccc(F)cc3Sc3cc(F)c(Cl)cc32)CC1 (stereo unspecified)	8.23% (inactive)
CCOC(=O)c1cccnc1NC(=O)c1ccccc1	-7.33% (inactive)
